uPA generation: blocks generation of uPA at the cell surface. cell surface uPA generation assay, qHTS. Potency, µM (top dose mostly 38.3 µM), hits mostly inhibitors. actives 0.31% (n = 330,000); active means well fitted inhibition curve with a large enough effect; inconclusive means small, poorly fitted or top-dose-only effect; inactive means no such curve, though single readings can be large or run the other way; tested in mouse RAW 264.7 cells; further: nearly all actives have a fitted effect of over 55% in size
RORg inh: blocks mouse ROR gamma transcriptional activity. P51450. actives 5.4% (n = 310,000). Drosophila S2 Gal4-RORgamma UAS-luciferase reporter, 20 h. Potency, µM (titrated, usually from 53.6 µM), usual class: inhibitors. AID 2551; further: nearly all actives have a fitted effect of over 60% in size
Target sequence (P51450 whole entry, looked up, the tested form may be a part): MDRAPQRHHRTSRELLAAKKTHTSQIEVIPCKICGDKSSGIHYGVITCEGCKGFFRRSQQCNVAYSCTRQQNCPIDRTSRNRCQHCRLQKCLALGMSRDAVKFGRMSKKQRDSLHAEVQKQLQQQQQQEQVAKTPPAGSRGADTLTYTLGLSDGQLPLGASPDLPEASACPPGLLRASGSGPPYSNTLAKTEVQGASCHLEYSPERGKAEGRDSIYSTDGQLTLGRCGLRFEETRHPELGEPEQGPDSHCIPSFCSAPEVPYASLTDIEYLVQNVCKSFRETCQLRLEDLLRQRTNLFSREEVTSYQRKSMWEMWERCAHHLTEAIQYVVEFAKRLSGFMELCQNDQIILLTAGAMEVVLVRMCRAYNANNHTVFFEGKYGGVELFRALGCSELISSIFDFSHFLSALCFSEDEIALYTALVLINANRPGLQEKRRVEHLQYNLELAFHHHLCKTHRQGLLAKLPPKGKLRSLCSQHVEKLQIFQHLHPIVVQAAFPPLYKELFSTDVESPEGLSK
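A Gal4/UAS one-hybrid system in insect cells: metallothionein-promoter Gal4–ROR gamma fusion plus Photinus luciferase reporter. Copper sulfate 700 uM final, 20 hr ambient incubation, luminescent detection after 10 min with reagent.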
Mito fusion yeast: mitochondrial division inhibition or fusion activation; S. cerevisiae fusion-defective mutant growth rescue, CellTiterGlo 48 h; Potency, µM (top dose mostly 46.1 µM), most hits filed as activators; actives 0.23% (n = 320,000); AID 485298; further: nearly all actives have a fitted effect of over 45% in size
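Growth-rescue viability read-out: after 48 h at the non-permissive 37C in glycerol/ethanol YPEG, yeast mitochondrial fusion mutants are measured by CellTiterGlo luminescence; compounds (23 nl pinned per well) restoring growth score as division inhibitors or fusion activators.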
Gal4-VP16 FLuc: Gal4-VP16 reporter inhibition counter-screen. Drosophila S2 Gal4-VP16 UAS-luciferase, luminescence, 20 h. Potency, µM (titrated, usually from 53.6 µM), hits mostly inhibitors. actives 3.5% (n = 310,000). AID 2546;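 further: Gal4-VP16 expression switched on by copper sulfate through the metallothionein promoter; nearly all actives have a fitted effect of over 50% in size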
BCR signal inh: blocks chronic active B-cell receptor signaling | Potency, µM (titrated, usually from 46.1 µM), hits mostly inhibitors | ABC-DLBCL IkBa-CBG/CBR reporter, luminescence ratio, 4 h | AID 493014 | actives 0.05% (n = 340,000); active means well fitted inhibition curve with a large enough effect in the signal ratio, with a control signal flat, not every such curve was filed as active; inconclusive means small, poorly fitted or top-dose-only effect, or effect the other way, or a change in a side signal; the % refers to the signal ratio
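TMD8 ABC-DLBCL cells carrying doxycycline-inducible green luciferase fused to IkappaBalpha plus unfused red luciferase were exposed to compounds (up to 46 uM) for 4 hrs at 37C. Activity came from the overlap-corrected green/red luminescence ratio.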
a7 integrin act: activators of alpha7 integrin expression for muscular dystrophy. actives 0.064% (n = 350,000). Potency, µM (doses to about 38.3 µM), hits mostly activators. AID 624291. alpha7betagal myoblasts, beta-gal FDG fluorescence, 48 h; further: nearly all actives have a fitted effect of over 60% in size
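Alpha7betagal+/- myoblasts (passage 13) were plated 16-24 hr, then exposed to compounds (1:260 dilution of DMSO stock) for 48 hours at 37C. After MPER lysis, β-galactosidase reporter activity was read as FDG fluorescence (ex 480/em 540) after 30 minutes.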
Each line names hits and unclear results; the compound was inactive in the other large screens; ! = a repeat was not active. Hits are enriched below; roughly 5.5% of the tested compounds scored in any of these assays. Unless noted, the call rests on the fitted dose curve; in most records, active means well fitted curve in the direction sought with a large enough effect; inconclusive means small, poorly fitted or top-dose-only effect, or another doubt; inactive means no such curve, though single readings can be large; an effect the other way counts as inactive or inconclusive.

Cc1ccc(C(=O)NCc2ccc3c(c2)CCN3C(=O)c2ccc(C)cc2)cc1	none (no result: uPA generation, RORg inh, Mito fusion yeast, Gal4-VP16 FLuc, a7 integrin act)
Cc1ccc(Nc2nc(CSc3nnc(-c4cccnc4)n3-c3ccccc3F)cs2)cc1	RORg inh 3.98µM, BCR signal inh inconclusive
O=C(NNC(=O)c1ccccc1Br)c1ccccc1Cl	BCR signal inh inconclusive
CCCCCCCCCCCCCCCC[n+]1ccc(/C=N/O)cc1	RORg inh inconclusive, Gal4-VP16 FLuc 7.1µM
CC1C/C(=N\NC(N)=S)c2cc(Cl)ccc2S1 (stereo not given)	RORg inh 0.631µM, Gal4-VP16 FLuc 2µM, BCR signal inh inconclusive
CCCC[C@H](NC(C)=O)C(=O)N[C@@H](CCC(=O)O)C(=O)N[C@@H](Cc1cnc[nH]1)C(=O)N[C@H](Cc1ccccc1)C(=O)N[C@@H](CCCN=C(N)N)C(=O)N[C@H](Cc1c[nH]c2ccccc12)C(=O)NCC(N)=O	none (no result: uPA generation, Mito fusion yeast, BCR signal inh, a7 integrin act)
Cc1ccc2nc(NS(=O)(=O)c3cn(C)nc3C)sc2c1	RORg inh 14µM, Gal4-VP16 FLuc 11µM, BCR signal inh inconclusive
COc1ccc(NS(=O)(=O)c2cn(C)nc2C)cc1	BCR signal inh inconclusive
COC(=O)[C@H](Cc1ccccc1)NC(=O)O[C@@H]1C(=O)c2ccc(OC)cc2O[C@H]1c1ccc2c(c1)OCO2	none (no result: uPA generation, Mito fusion yeast, BCR signal inh, a7 integrin act)
N#Cc1cnc(SCC(=O)Nc2ccccc2C(F)(F)F)nc1N	none
NC(=S)N=Nc1c(O)[nH]c2cc(F)c(F)cc12	RORg inh 3.16µM, Gal4-VP16 FLuc 5.01µM
CCCC(=O)C1=C(c2ccc(C)cc2)N(C(=O)CCC)n2cnnc2S1	BCR signal inh 20µM (no result: uPA generation, RORg inh, Mito fusion yeast, Gal4-VP16 FLuc, a7 integrin act)
O=C(Nc1nnc(C2=COCCO2)o1)C1CCCCC1	none
CC(C)(C)c1ccc(C(=O)Nc2cccc(S(=O)(=O)NC3=NCCC3)c2)cc1	uPA generation 4µM, BCR signal inh inconclusive (no result: RORg inh, Gal4-VP16 FLuc)
COc1ccc(/C=N/NC(=O)c2cccc([N+](=O)[O-])c2)cc1OC(=O)c1ccc(C)cc1	RORg inh 5.01µM, Gal4-VP16 FLuc inconclusive
O=C(C1=C(c2ccccc2)C(=O)c2ccccc2C1=O)c1ccccc1	uPA generation inconclusive, RORg inh 11µM, Gal4-VP16 FLuc 11µM, BCR signal inh inconclusive
CS(=O)(=O)c1nc(-c2ccc(Br)cc2)cc(-c2ccccc2)c1C#N	RORg inh 3.2µM, Gal4-VP16 FLuc inconclusive, BCR signal inh inconclusive
CCCCCCCCCCCCCC[n+]1ccc(C)cc1	RORg inh inconclusive, Gal4-VP16 FLuc 4µM (no result: uPA generation, Mito fusion yeast, BCR signal inh, a7 integrin act)
C=C1c2ccccc2O[C@H](C(=O)OCC)[C@@H]1C1CCCCC1 (tested in a mixture with another compound)	none (no result: uPA generation, Mito fusion yeast, BCR signal inh, a7 integrin act)
O=C1CN(C(=O)c2ccc3nc(Cc4cccc(Cl)c4)oc3c2)CCN1	none
CC(C)(C)OC(=O)C1=NOC2(C=CC(=O)C=C2)C1	RORg inh inconclusive, Gal4-VP16 FLuc 12.6µM! (no result: uPA generation, Mito fusion yeast, BCR signal inh, a7 integrin act)
Cc1cc(C(=O)Cn2nnc(-c3ccc(Cl)cc3)n2)c(C)n1CC1CCCO1 (stereo not given)	Gal4-VP16 FLuc 32µM
CCN(CC)CCn1c2ccccc2c2nc3ccccc3nc21	uPA generation 10µM, BCR signal inh inconclusive
CCC(=O)NC(=S)Nc1cccc(NC(=O)c2ccc(Cl)cc2Cl)c1	RORg inh 2.82µM, Gal4-VP16 FLuc 6.31µM, BCR signal inh inconclusive
CCC(C)n1c(SCc2ccc(F)cc2Cl)nc2ccsc2c1=O (stereo not given)	none (no result: uPA generation, RORg inh, Mito fusion yeast, Gal4-VP16 FLuc, a7 integrin act)
COc1cc(C2c3c(c(C)c(C)oc3=O)Oc3c(C)c(C)oc(=O)c32)ccc1OS(=O)(=O)c1ccc(C)cc1	none (no result: RORg inh, Gal4-VP16 FLuc)
c1ccc(CNc2ncnc3sc4c(c23)CCCC4)nc1	none
COCCNC(=S)N/N=C/c1ccc(-c2ccc([N+](=O)[O-])cc2)o1	RORg inh 4.47µM, Gal4-VP16 FLuc 10µM, BCR signal inh inconclusive
CC1=C(C(=O)N(C)C)CC(CC(=O)NC(c2ccccc2)c2ccccc2)C(=O)N1Cc1ccc(F)cc1 (stereo not given)	none (no result: uPA generation, RORg inh, Mito fusion yeast, Gal4-VP16 FLuc, BCR signal inh)
CCOC(=O)c1ccc(NC(=O)c2nc[nH]c2C(=O)N2CCc3ccccc3C2)cc1	RORg inh 3.55µM, Gal4-VP16 FLuc inconclusive
